Measurements published in paper PMC4336329 (PLoS ONE, 2015).
Hit rate of the full screen: of about 310,000 compounds, about 14,000 (4.5%) showed an effect of 50% or more. Effects have a minus sign here. Many of the other results were omitted from the sample, so strong results are more common in it than they were.

target: human ether-à-go-go-related gene (hERG) potassium channel (human, UniProt Q12809); assay: primary screen, population patch clamp on CHO cells stably expressing hERG; higher = less effect of the substance
Sequence (Q12809 whole entry, looked up): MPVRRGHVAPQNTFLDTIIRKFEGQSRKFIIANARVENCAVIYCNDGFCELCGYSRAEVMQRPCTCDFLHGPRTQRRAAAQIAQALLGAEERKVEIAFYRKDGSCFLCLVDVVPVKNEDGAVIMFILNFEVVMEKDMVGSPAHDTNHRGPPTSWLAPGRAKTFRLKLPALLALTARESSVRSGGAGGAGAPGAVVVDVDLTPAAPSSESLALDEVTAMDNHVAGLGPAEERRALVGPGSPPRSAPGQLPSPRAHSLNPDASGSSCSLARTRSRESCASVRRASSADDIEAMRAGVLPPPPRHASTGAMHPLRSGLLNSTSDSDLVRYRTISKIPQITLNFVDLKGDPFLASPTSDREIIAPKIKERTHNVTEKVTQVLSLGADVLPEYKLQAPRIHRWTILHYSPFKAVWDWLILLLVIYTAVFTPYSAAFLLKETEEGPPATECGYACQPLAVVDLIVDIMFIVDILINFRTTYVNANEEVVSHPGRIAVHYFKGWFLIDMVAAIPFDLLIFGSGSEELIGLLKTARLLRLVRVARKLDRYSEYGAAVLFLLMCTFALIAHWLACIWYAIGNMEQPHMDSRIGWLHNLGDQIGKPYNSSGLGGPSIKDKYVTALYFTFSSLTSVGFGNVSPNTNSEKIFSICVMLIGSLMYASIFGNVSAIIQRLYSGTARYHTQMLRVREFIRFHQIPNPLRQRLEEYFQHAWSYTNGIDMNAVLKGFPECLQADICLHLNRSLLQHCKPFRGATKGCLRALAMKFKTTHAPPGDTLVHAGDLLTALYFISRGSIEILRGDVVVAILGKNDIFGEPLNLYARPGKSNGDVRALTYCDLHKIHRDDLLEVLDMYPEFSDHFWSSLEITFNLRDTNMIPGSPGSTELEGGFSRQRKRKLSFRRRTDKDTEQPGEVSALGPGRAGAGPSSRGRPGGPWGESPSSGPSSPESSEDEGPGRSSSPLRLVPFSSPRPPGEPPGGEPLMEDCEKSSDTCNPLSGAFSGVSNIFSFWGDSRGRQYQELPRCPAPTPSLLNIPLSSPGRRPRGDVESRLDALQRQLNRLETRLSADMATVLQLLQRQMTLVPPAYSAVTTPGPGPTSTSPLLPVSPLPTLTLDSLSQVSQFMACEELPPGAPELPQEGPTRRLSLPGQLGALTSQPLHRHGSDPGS
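Also: peak tail current of the secondary pulse compared with the same well before compound.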

Row | Structure (SMILES) | hERG current change (%, negative = inhibition) at 10uM
1 | O=C(O)C(=O)O.c1ccc(COc2ccc(OCCCNC3CCCC3)cc2)cc1 | -57.1%
2 | COc1ccc(OCC(O)CN2C(=O)c3ccccc3C2=O)cc1 (stereo not drawn) | 8.41%
3 | CCC(=NCCCN(CC)CC)c1c(O)n(C2CCCCC2)c(=O)[nH]c1=O | -52.9%
4 | OCCC1CN(Cc2nc3c(s2)CCCC3)CCN1Cc1ccsc1 (stereo not drawn) | -14.6%
5 | COc1ccc(C2c3c(oc4ccc(Cl)cc4c3=O)C(=O)N2CCN2CCOCC2)cc1 (stereo not drawn) | -81.2%
6 | Nc1c(C(=O)NCC2CCCO2)c2nc3ccccc3nc2n1-c1ccccc1 (stereo not drawn) | 2.35%
7 | Cc1cc(C(=O)N/N=C/c2c(C)nn(-c3ccccc3)c2C)c(C)o1 | 3.8%
8 | CCOc1ccccc1NC(=O)CSc1nnc(-c2ccccn2)n1Cc1ccco1 | -67.3%
9 | Ic1ccccc1CN[C@@H]1C2CCN(CC2)[C@@H]1C(c1ccccc1)c1ccccc1.O.O=C(O)C(=O)O | -69.7%
10 | O=C1CC(NNc2nc3ccccc3s2)C(=O)N1c1ccccc1 (stereo not drawn) | -1.89%
11 | CCc1[nH]nc(C(=O)N2CCCC(N3CCN(c4ccccc4C)CC3)C2)c1C (stereo not drawn) | -23.8%
12 | Cc1ccc(/C=N/N2CCN(Cc3cccc4ccccc34)CC2)s1 | -3.05%
13 | Cc1occc1-c1nnc(SCC(=O)NCCc2ccccc2)o1 | -11.5%
14 | Cc1ccc(C(=O)Nc2cccc(C(F)(F)F)c2)cc1NC(=O)c1cnnc2ccccc12 | -5.9%
15 | c1ccc(-n2nnc3cnccc32)cc1 | 12%
16 | NNC(=O)CSCc1ccc(Cl)cc1Cl | -2%
17 | Cc1ccc(Cl)cc1N1CCN(C(=O)CCCn2c(=O)c3cccn3c3cccnc32)CC1 | -15.1%
18 | CCc1c(C)nc2ncnn2c1N1CCCC(C(=O)NCCc2ccccc2)C1 (stereo not drawn) | -15.2%
19 | CCn1c(SC/C=C/c2ccccc2)nnc1-c1cnccn1 | -14.7%
20 | O=C(Nc1nnc(-c2ccc(Br)cc2)o1)C1=COCCO1 | 3.07%
21 | c1ccc(COc2ccccc2CNc2nn[nH]n2)cc1 | 13.1%
22 | COc1cccc(CNC(=O)C2CSC3(C)CCC(=O)N23)c1 (stereo not drawn) | 6.82%

Row | Structure (SMILES) | hERG current change (%, negative = inhibition) at 10uM
23 | Cc1sc2cc3c(c(C(=O)c4ccccc4)[n+]2c1C)-c1cccc2cccc-3c12.[Br-] | -77.1%
24 | CSc1ccc(/C=C(\NC(=O)c2ccc(C)cc2)C(=O)NN)cc1 | -10.9%
25 | CCOc1cc(C(=S)N2CCOCC2)ccc1OS(=O)(=O)c1ccccc1[N+](=O)[O-] | 8.98%
26 | CC1CCCN(C(=O)c2ccc(Cl)c(S(=O)(=O)N3CCCCCC3)c2)C1 (stereo not drawn) | -76.3%
27 | S=C(Nc1ccc(Cl)cc1)NC1CC2CCCC(C1)N2C1CC1 (stereo not drawn) | -32.9%
28 | CCn1c(CNc2cccc(Cl)c2)nnc1SCC(=O)OC1CCCCC1 | -25%
29 | Cc1nn(-c2ccc(F)cc2)c(Cl)c1C(=O)OC(C)C(=O)N(C)C1CCCCC1 (stereo not drawn) | -59%
30 | Cc1cc(C(=O)NNC(=O)c2sccc2C)c(C)o1 | 7.27%
31 | CCOC(=O)COc1c(Br)cc(/C=C2\SC(=O)N(CC(=O)N3CCCC3)C2=O)cc1OC | -24%
32 | CCCCn1c(O)c(N=Nc2ccccn2)c2ccccc21 | 7.6%
33 | CN(C)c1ccc(/C=N/NC(=O)C2CC2c2ccccc2)cc1 (stereo not drawn) | -74.9%
34 | CCOC(=O)C(C)Sc1nc(C2CC2)cc(C(F)(F)F)c1C#N (stereo not drawn) | 5.04%
35 | CCOC(=O)C1=C(COC(=O)[C@H](C)NS(=O)(=O)c2ccc(NC(C)=O)cc2)NC(=O)NC1C (stereo partly drawn) | 21.2%
36 | CCCC(C(=O)O)n1c(O)c(C=C2N=c3ccccc3=N2)sc1=S (stereo not drawn) | 6.16%
37 | CCCCC(=O)NC(Nc1cc(C)ccn1)(C(=O)OCC)C(F)(F)F (stereo not drawn) | 2.5%
38 | Cc1cc(Br)c(NC(=O)CN(C)CCOc2ccccc2)c(Br)c1 | -19.5%
39 | CCOc1ccc(N(CC(=O)Nc2cccc(Br)c2)S(C)(=O)=O)cc1 | -1.12%
40 | Cc1cc(N2CCCCC2)nc2ccccc12 | -9.74%
41 | CCOc1ccc(OCc2cccc(C(=O)O)c2)cc1 | 8.48%
42 | CCOc1ccc(N=C(/C(C(=O)C(=O)N2CCOCC2)=C(\O)c2ccccc2)c2ccccc2)cc1 | 27.7%
43 | CCN1CCN(c2nc(Nc3ccc(OC)cc3)nc(N)c2[N+](=O)[O-])CC1 | -32.2%
44 | Cc1c(CN2CCCC(C(=O)c3cccc(OC(C)C)c3)C2)c(=O)n(-c2ccccc2)n1C (stereo not drawn) | -57.2%

Row | Structure (SMILES) | hERG current change (%, negative = inhibition) at 10uM
45 | COc1ccccc1-c1cc(C(=O)NCCCN2CCOCC2)no1 | -28%
46 | Cc1ccc(NC(=O)c2cnn(-c3ccccc3)c2NC(=O)c2ccco2)cc1 | 2.02%
47 | CCCSc1cc(N2CCCC2)nc(-c2ccccc2)n1 | 15.5%
48 | COc1ccc(CCN(C)CC(=O)Nc2ccc(F)c(Cl)c2)cc1OC | -35.3%
49 | CCOC(=O)N1CCN(C(=O)c2cccc(F)c2)CC1 | -17.9%
50 | COc1ccc(-c2nn(-c3ccccc3)cc2/C=C2/SC(=S)N(Cc3ccco3)C2=O)c(C)c1 | 8.73%
51 | CCOc1ccc(CSC(=N)N)cc1Cl.Cl | -15.2%
52 | Clc1cccc(Oc2cnc3ccccc3n2)c1 | -25.8%
53 | Cn1c(SCc2nc(-c3ccccc3)no2)nnc1-c1cccs1 | -2.11%
54 | O=C(COC(=O)c1ccc([N+](=O)[O-])o1)Nc1cccc(S(=O)(=O)N2CCOCC2)c1 | -19.4%
55 | Cc1nc2cc(-c3ccccc3)nn2c(C)c1CCC(=O)NC(C)c1ccc2c(c1)OCCO2 (stereo not drawn) | -50.8%
56 | CCCCCC(=O)N/N=C/c1ccc([N+](=O)[O-])o1 | -26.2%
57 | C/C(=N\NC(=O)c1cccc(S(=O)(=O)N2CCCC2)c1)c1ccco1 | 14.1%
58 | CCC(=O)c1ccc(OCC(O)CN2CCN(c3ccccn3)CC2)cc1 (stereo not drawn) | -34%
59 | N#C/C(=C\c1ccco1)Sc1nc2ccccc2s1 | 0.525%
60 | N#CCCN1CCCc2cc(N=Nc3ccc(C(F)(F)F)cc3)ccc21 | 13.4%
61 | C/C(=N\NC(=O)CSc1nc2ccccc2s1)c1ccco1 | 0.0885%
62 | CSc1ccccc1C(=O)C1CCCN(C(=O)c2cc(C(C)C)no2)C1 (stereo not drawn) | -69.6%
63 | O=C(C1CCCCC1)N1CCN(c2ccccc2F)CC1 | -7.04%
64 | O=C(Cn1cc(C(=O)C2CCCCC2)c2ccccc21)NCC1CCCO1 (stereo not drawn) | -14.8%
65 | CCCCCn1c(=NC(C)=O)c(C#N)cc2c(=O)n3ccccc3nc21 | -43%
66 | CCOc1ccc(S(=O)(=O)Nc2cc(OC)c(OC)cc2C(=O)O)cc1 | 3.94%

Row | Structure (SMILES) | hERG current change (%, negative = inhibition) at 10uM
67 | CCNC(=S)NCc1ccc(F)cc1 | 5.03%
68 | Cc1ccc(S(=O)(=O)CCC(=O)N2CCN(c3ccc([N+](=O)[O-])cc3)CC2)cc1 | -70.8%
69 | O=C(COC(=O)c1ccccc1)Nc1cc(S(=O)(=O)N2CCCCCC2)ccc1Cl | 7.5%
70 | COc1ccc2cc(C(=O)C3CCCN(Cc4cnc(N5CCOCC5)s4)C3)ccc2c1 (stereo not drawn) | 14.6%
71 | COCC1CCCN(C(=O)c2ccc3oc(Cc4ccc(Cl)cc4)nc3c2)C1 (stereo not drawn) | -24.7%
72 | CCOc1cccc(CN2CCN(c3cccc(C(F)(F)F)c3)CC2)c1O | -46.6%
73 | CC(=O)Nc1ccc(S(=O)(=O)N2CCN(c3nc(C)cc(C)n3)CC2)cc1 | 5.68%
74 | O=C(CCC1N=C2c3ccccc3N=C(SCc3ccc(Cl)cc3)N2C1=O)NCc1ccco1 (stereo not drawn) | -52%
75 | Cc1nccn1CC(O)COc1ccccc1 (stereo not drawn) | -0.412%
76 | CC(=O)Nc1ccc(S(=O)(=O)N2CCCN(S(=O)(=O)c3ccc(C)cc3)CC2)cc1 | -72.8%
77 | CC(=O)OCC1OC(OCc2cn(C[C@H]3CC[C@@H]([C@@H]4CC[C@H](Cn5cc(COC6OC(COC(C)=O)C(OC(C)=O)C(OC(C)=O)C6OC(C)=O)nn5)O4)O3)nn2)C(OC(C)=O)C(OC(C)=O)C1OC(C)=O (stereo partly drawn) | 0.857%
78 | CC(C)C(C(=O)Nc1sc2c(c1C#N)CCCCC2)N1C(=O)c2ccccc2C1=O (stereo not drawn) | 4.7%
79 | O=C(NCc1ccccc1)/C(=C\c1ccc([N+](=O)[O-])cc1)NC(=O)c1ccco1 | -60.9%
80 | CCNc1nc(=S)nc(NC(C)C)[nH]1 | 29.6%
81 | CCOC(=O)c1nnn2c1nc(N1CCN(C)CC1)c1ccccc12 | -4.25%
82 | CN1CCN(c2oc(COc3ccc(-c4ccccc4)cc3)nc2C#N)CC1 | -19%
83 | COc1cccc(N2CCN(C(=O)c3cc(-c4ccc(F)cc4)[nH]c3C)CC2)c1 | -68.4%
84 | CCOC(=O)Nc1sc2c(c1C(N)=O)CCC(C)C2 (stereo not drawn) | 16.4%
85 | CN(Cc1nc(-c2cccs2)no1)CC1COCCO1 (stereo not drawn) | 1.17%
86 | C[C@@H](C(=O)NCC1CC1)[C@H]1C[C@]1(C)[C@H](NC(=O)OCc1ccccc1)c1ccccc1 | -7.08%
87 | Cc1nc(SCC(=O)Nc2c(C)nn(C)c2C)c2cnn(-c3ccccc3)c2n1 | 14%
